# Screening results: PubChem, Broad Institute
# The full list was thinned out, with hits kept by preference.
# Tgondii IFNg – inhibitors of Toxoplasma gondii growth with IFN-gamma | activity change, negative = inhibition, % (test concentration not listed) | Toxoplasma gondii growth in IFN-gamma-treated host cells; active compounds read low | AID 1259416 | 69,000 compounds, 3.8% hits; in the data active = activity change below about -70%, passing the limit was not always enough;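 note: host cells are HeLa cells infected with Toxoplasma gondii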
# Starred values were filed as active, the others as inactive; i = inactive; ! = not confirmed by another sample.
SMILES,Tgondii IFNg
COc1cc(-c2cccnc2OC)cc(OC)c1OC,6
Cc1ccc(NC(=O)CS(=O)CC(=O)NCC2OCCc3ccccc32)cc1Cl (centres undefined),-66
Cc1nn(C(=O)Cn2nc(C)c(Br)c2C)c(C)c1Cl,4
Cc1[nH]c(=O)[nH]c(=O)c1-c1ccc(C(C)N2CCCC2)cc1 (centres undefined),-1
Cc1cc(C)cc(NC(=O)CSc2nnnn2-c2ccc3c(c2)OCO3)c1,-13
O=C(Cn1ncc2c(N3CCCC3)ncnc21)Nc1ccc(F)c(Cl)c1,-45
COCc1cncc2c1CCN(C(=O)c1ccncc1)C2,-98*
C[C@H](CO)N1C[C@H](C)[C@H](CN(C)C(=O)Nc2cccc3ccccc23)Oc2ncccc2C1=O,-119*
O=C(NCCc1csc(-c2cccc(F)c2)n1)C(=O)Nc1ccc(F)cc1,-37
COc1ccc(-c2nc(NCC3CCN(Cc4cccc(C)c4)CC3)c3ccccc3n2)cc1,-36
Cc1ccc(C)c(NC(=O)N2CCN(Cc3nc(-c4cccc(Cl)c4)oc3C)CC2)c1,3
CCC1CN(Cc2ccc(OCC(N)=O)c(Cl)c2)CCN1C(C)C (centres undefined),6
COc1ccc2c(c1)NC1(CCN(S(=O)(=O)c3cn(C)cn3)CC1)c1cccn1-2,-4
Cc1nc(-c2ccccc2)sc1CCNS(=O)(=O)c1ccccc1,369
CCCNC(=O)N(C)C[C@H]1Oc2cc(C#C[C@H](C)O)ccc2S(=O)(=O)N([C@@H](C)CO)C[C@@H]1C,103
C1=C/COCc2cc(ccc2OCCN2CCCC2)Nc2nccc(n2)-c2cccc(c2)COC/1,-85*
CCOC(=O)c1c(NC(=O)Nc2ccc(C)cc2)sc2c1CCN(C(=O)OCC)C2,-97*
Fc1cccc(NC(=S)Nc2ccc3ccccc3c2)c1,-88*
CCn1c(C2CCN(C(=O)CC3C=CS(=O)(=O)C3)CC2)nn(C)c1=O (centres undefined),12
COc1ccccc1CN1CC[C@@H](OCc2ccccn2)[C@@H]2OCC[C@H]21,-4
Cc1ccc(-c2nc(CN3C(=O)C(O)(c4ccccc4)c4ccccc43)c(C)o2)cc1 (centres undefined),-65
CCCCN(CCCNc1nc(C(=O)OCC)nc2ccccc12)c1ccccc1,-78*
O=C(NCc1ccccc1)c1nc2c(s1)CCN(C(=O)c1ccncc1)CC2,-74*
CCOCCCNC(=O)c1nc(-c2cccc(F)c2)n2c1CCCCC2,100
O=C(NCc1coc(-c2ccccc2)n1)c1cccc2ccnn12,-80*
SMILES,Tgondii IFNg
CC(C)NC(=O)CC1[C@H]2CN(Cc3ccc(F)cc3)C[C@@H]12 (some centres undefined),26
Cc1ccc2cc(C3(O)CCN(C(=O)CCn4cnnc4)CC3)ccc2n1,11
COc1cc(Nc2ccnc3cc(Cl)ccc23)c(C(=O)O)cc1OC,-3
CCn1nnc2c1C(COC)CN(Cc1ccoc1)C2 (centres undefined),-14
COc1cc2ncnc(Nc3ccc(Cl)cc3F)c2cc1OC,-82*
Cc1cc(C)n(CCNc2ncnc3sc(C)c(C)c23)c(=O)n1,5
CN(C)CCN1CCC2(CC1)CN(c1cccnc1)C(=O)CO2,30
COc1cccc(-c2nc(Cc3nc(-c4ccccc4)oc3C)no2)c1,53
Cc1ccsc1C(=O)N1CCC(C2(Cc3ccc(F)cc3)NC(=O)N(C3CCOC3)C2=O)CC1 (centres undefined),3
Cc1nc(SCCNC(=O)[C@H]2CCCO2)n[nH]1,2
Cn1cccc1C(=O)N1CCC2(CC1)COCCN(c1ncccn1)C2,-7
CN(C)C(=O)N1CCCC2(CCN(S(=O)(=O)c3cn(C)cn3)C2)C1 (centres undefined),i
Cc1noc(C)c1CN1CCOc2c(O)cc(-c3cccc(Cl)c3)cc2C1,-74*
COc1ccccc1N1CCN(C(=O)C2CCCCC2)CC1,7
Cc1ccc(C(=O)CSc2ncnc3c(-c4ccc(Cl)cc4)nsc23)cc1,-85*
COc1ccc2c3c([nH]c2c1)[C@H](CO)N(S(C)(=O)=O)CC31CCN(CC2CCCC2)CC1,130
Nc1c2ccccc2nc2ccccc12,-73*!
CCOc1ccccc1Nc1nc(-c2nnc(-c3cccc(C)c3)o2)nc2ccccc12,-51
CCC1=NC2(CCC(C(=O)Nc3cnccc3C)CC2)C(=O)N1C (centres undefined),-42
CCOC(=O)N1CCN(C(=O)c2nc(-c3ccc(C)cc3)n3c2CCCCC3)CC1,29
Cc1nnsc1CN(C)C(=O)c1n[nH]c2ccccc12,-7
CCCCNC(=O)CN(C)C(=O)c1cccc(-c2ccc(O)cc2)c1,2
Cc1oc(-c2ccc(C(=O)NCCc3ccccc3)cc2)nc1CN1CCc2ccccc21,-127*
Cc1cc(C)n(-c2c(Cl)cc(C(F)(F)F)cc2Cl)n1,35
Cc1nc(-c2ccccc2F)sc1C(=O)NCc1nc(Cc2ccccc2)no1,-6
SMILES,Tgondii IFNg
COc1ccc(N2CCCN(CC3CCN(C(=O)c4oc(C)nc4C)CC3)CC2)cc1,3
O=C(c1cc2cccnc2n(Cc2ccc(F)cc2)c1=O)N1CCN(Cc2ccccc2)CC1,-30
OCC1(CCc2ccccc2)CCN(c2ccc3ccccc3n2)CC1,-77*
COCCN(C)C(=O)c1ccc2nnc3ncn(CC4CCCO4)c3c2c1 (centres undefined),3
CNC(=O)c1cc(=O)n(CC(=O)Nc2ccccc2C(F)(F)F)c2ccccc12,3
CCc1cc(C(=O)N2CCC(c3nc(C)cc(C)n3)C2)no1 (centres undefined),-23
O=C1CO[C@H]2CN(c3cc(C(F)(F)F)ncn3)C[C@@H]2N1,-3
Cn1c(=O)c(C(=O)Nc2cnn(Cc3cccc(F)c3)c2)nc2ccccc21,-17
COc1ccc2c(c1)NC1(CCN(S(=O)(=O)c3cc(F)ccc3C)CC1)c1cccn1-2,10
Cc1cc(N2CCC3(CCCO3)CC2)c2ccccc2n1,-13
CCOc1ccc(-c2nc3c(s2)CN(S(=O)(=O)c2ccc(F)cc2F)CC3)cc1,92
CS(=O)(=O)N(CCCC(=O)NCc1ccco1)c1cc(Cl)ccc1Cl,99
c1cc(-c2ccc(CN3CCC(c4nnc5n4CCCCC5)CC3)o2)[nH]n1,-1
CC(C)N1C(=O)C2C3CC(=O)C(c4ccccc43)C2C1=O (centres undefined),-3
CCN(CC)Cc1ccc2cc(COC(=O)Nc3ccc(C(=O)NO)cc3)ccc2c1,-83*
COCCNC(=O)[C@H]1C[C@H]2CCN(S(C)(=O)=O)C[C@H]2O1,2
COc1cc2c(cc1OC)C(c1ccccc1Cl)N(c1ccc(C)cc1)C(=O)C2 (centres undefined),-91*
